# Measurements reported in ChEMBL document CHEMBL3988442, “University of Dundee, Small-Polar-MMV Screening Library” (2021).
# About 13,000 (27%) of roughly 48,000 compounds showed an effect of 50% or more. The list shows a part of the results.
# System: Wolbachia pipientis
# Test: Anti-Wolbachia Cell-Based Screen
# Type: functional
# Design: scale not given: in the data most compounds retested in dose-response had high values
# Settings: 5 µM
row,SMILES,Percent Effect [%]
1,O=C(O)C(c1ccc2c(c1)OCCO2)N1CCCC1 (stereo not given),10.75
2,COc1cc(N2CCCC(c3nccn3Cc3cccnc3)C2)ncn1 (stereo not given),-16.56
3,Cc1cccc(CN2CCC3(CCCN(C(=O)c4ccsc4)C3)C2=O)n1.O=C(O)C(F)(F)F (stereo not given),-5.258
4,COCc1cccc(CNCc2c(C)nn(C)c2N(C)C)c1,-4.219
5,CN(C)CC1(O)CCN(Cc2cnc3c(-c4ccccc4)cnn3c2)C1 (stereo not given),-5.196
6,N#Cc1ccc(CN2C[C@@H]3OCC(=O)N[C@@H]3C2)cc1,-14.55
7,O=C(c1cc(C2CCCCC2)no1)N1C[C@H]2C[C@H](O)C[C@H]2C1,95.88
8,COCCN1CCc2onc(C(c3ccccc3)c3ccccc3)c2C1,19.48
9,CN(C)C(=O)N1C[C@H](Oc2ccccn2)[C@H]2OCCC[C@H]21.O=C(O)C(F)(F)F,-8.316
10,OC1CCN(C2CCN(Cc3cccc(Cn4cccn4)c3)CC2)CC1,19.22
11,Cc1nc(NC2CCCC2)cc(C2CCN2c2ncccn2)n1 (stereo not given),84.97
12,CN1CCC(N(Cc2ccccc2)C(=O)c2nccn3ccnc23)CC1,3.341
13,CC(C)n1c(=O)c2ccccc2n(CCN(C)C)c1=O.Cl,91.55
14,CCOCC(=O)N1CC[C@H]2OCC[C@@]2(COc2ncccc2F)C1.O=C(O)C(F)(F)F,-3.289
15,O=C1OCCC1N1CCN(c2ccc(O)cc2)CC1 (stereo not given),4.942
16,CCC(C)C(=O)Nc1ccc(CCN2CCOCC2)cc1 (stereo not given),92.28
17,COc1cc(N2CCC3(CCN(Cc4nccs4)CC3)C2)ncn1.O=C(O)C(F)(F)F,189
18,CS(=O)(=O)Nc1ccc(-n2c(CCCO)nc3ccccc32)cn1,-0.6251
19,COCC(=O)NS(=O)(=O)c1ccc(F)c(F)c1,-13.69
20,CC(C)(N)c1cn(C2CCN(c3ncccc3Cl)CC2)nn1,-9.362
21,O=C(O)c1cn(CC2CCCN(c3nc4ccccc4s3)C2)nn1 (stereo not given),-26.21
22,CCc1cnc(NCC(c2cccnc2)N2CCOCC2)nc1 (stereo not given),1.67
23,Cc1cc(CNC(=O)N2CCN(Cc3ccccc3)C[C@H]2C)on1,-6.347
24,Cc1cccc2cc(CN3CCC(N4CCOCC4)CC3)c(=O)[nH]c12,-9.486
25,COc1cc(CN2CCCC(Nc3cccc(F)c3)C2)cc(Cl)c1O (stereo not given),5.248
26,COCCNC(=O)[C@H]1C[C@@H]2CCN(c3ncccn3)C[C@@H]2O1,107.5
27,CN(Cc1ccsc1)C(=O)c1nc(N2CCCC2)ncc1Cl,-53.64
28,Cc1nn(C)c(C)c1CC(=O)NCc1cccnc1N1CCOCC1,92.54

row,SMILES,Percent Effect [%]
1,F[C@@H]1CN(CC2CC2)C[C@@H]1OCc1nc2ccccc2[nH]1,-1.846
2,COc1cc2c(cc1-c1nc3c(cnn3C)[nH]1)OCO2,9.432
3,NCC1Cc2cc(Cl)cc(-c3cncc(C(=O)N4CCCCC4)n3)c2O1 (stereo not given),0.4481
4,COc1cc(C)c(C2CC(=O)NCc3nc4sccn4c32)cc1C (stereo not given),-46.51
5,CCC(C)(CC(=O)OC)NC(=O)c1ccc2[nH]ccc2c1 (stereo not given),-0.3166
6,NC(=O)c1ccc(-n2ccnc2C2CC2)cc1N1CCCC1,30.18
7,CN(C)C(=O)COCC1C[C@@H]2OCCN(Cc3ccco3)[C@H]2C1 (stereo not given in full),-1.169
8,Cn1cc(C(=O)NCCCN2CCCCCC2=O)c(-c2cccnc2)n1,-24.83
9,CC(C)(C)C(=O)N1CCN(CCOc2cccc(C#N)c2)CC1,23.12
10,CCN1N=C(C(=O)N2CCCC(c3noc(C)n3)C2)CCC1=O (stereo not given),-1.234
11,Cc1ccc(F)c(OC2(C(=O)O)CCN(C(=O)c3ccccc3)CC2)c1,-18.21
12,O=C(Nc1nnc(N2CCCCC2)[nH]1)c1cccs1,3.867
13,O=C(Cc1ccc2c(c1)OCCO2)NC1CCCC1,-1.576
14,COc1ncccc1NC(=O)NCC1CC1,5.858
15,O=C(CN1CCCC1COc1ccccc1)NCc1ccccn1 (stereo not given),90.25
16,Cc1cccc(NC2CCN(C(=O)Nc3cn[nH]c3)CC2)n1,110.2
17,CC(C)NC(=O)[C@@H]1C[C@@H](N)CN1C(=O)CCSCc1ccccc1,-10.01
18,Cc1cc(C)nc(N2CCN(C(=O)c3cc(Cl)c[nH]3)CC2)n1,-2.597
19,c1cc(-c2n[nH]cc2-c2ccnc(N3CCCCCC3)n2)ccn1,91.97
20,CCOCC1CN(C(=O)c2cnoc2C)Cc2cn(C)nc21.O=C(O)C(F)(F)F (stereo not given),-24.2
21,Cc1ccc(C(CNC(=O)NCc2cc[nH]n2)N2CCOCC2)o1 (stereo not given),-7.152
22,Cc1cc(C(=O)N2CCCC3(CNC(=O)O3)C2)c2c(C)nn(C)c2n1 (stereo not given),2.308
23,Cn1cc(S(=O)(=O)N2CCCC2CC(=O)c2cccs2)cn1 (stereo not given),-23.33
24,CC(C)Cc1cc(NC(=O)c2ccc(=O)[nH]n2)n(C)n1,9.079
25,CCOCC1CN(C(=O)CS(C)(=O)=O)Cc2cnn(C)c21.O=C(O)C(F)(F)F (stereo not given),16.84
26,CS(=O)(=O)N1CCC2(CC1)CN(CCn1cccn1)C(=O)CO2,-11.65
27,CCC(CC#N)n1ccc(C(F)(F)F)n1 (stereo not given),100.1
